Experimental data as given in PubChem BioAssay (NCATS).
Several values for one entry are separate records, joined by “and”; a condition that tells them apart may be missing. Equal entries are not always repeated. Results filed as inconclusive are left out. Where a call stands in place of a potency, no number is given. A number with no mark means an inactive call. Activity calls are given as the source filed them. Calls come from the whole dose curve; as a rule, active = well fitted inhibition curve with a large enough effect; inconclusive = small, poorly fitted or top-dose-only effect; inactive = flat fitted curve, though single readings scatter.

Assays:
[1] = system: PC15; assay: qHTS profiling for inhibitors of Plasmodium falciparum proliferation (AID 504749); settings: P. falciparum in erythrocytes, SYBR Green DNA, 72 h; series mostly up to 28.7 µM
Method in brief: (§1)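 P. falciparum-infected erythrocytes (0.3% parasitemia, 2.5% hematocrit) incubated with compound 72 h at 37 C, 5% CO2. Parasite DNA detected by SYBR Green after lysis, overnight at room temperature; normalised to 0.29 uM artemisinin and DMSO.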

[2] = system: PC26; assay: as above; settings: P. falciparum in erythrocytes, SYBR Green DNA, 72 h; series mostly up to 28.7 µM
Method in brief: as §1

[3] = system: PC49; assay: as above; settings: P. falciparum in erythrocytes, SYBR Green DNA, 72 h; series mostly up to 28.7 µM
Method in brief: as §1

[4] = system: SC27B; assay: as above; settings: P. falciparum in erythrocytes, SYBR Green DNA, 72 h; series mostly up to 28.7 µM
Method in brief: as §1

[5] = system: TAB113; assay: as above; settings: P. falciparum in erythrocytes, SYBR Green DNA, 72 h; series mostly up to 28.7 µM
Method in brief: as §1

[6] = system: TAB165; assay: as above; settings: P. falciparum in erythrocytes, SYBR Green DNA, 72 h; series mostly up to 28.7 µM
Method in brief: as §1

[7] = system: W2; assay: as above; settings: P. falciparum in erythrocytes, SYBR Green DNA, 72 h; series mostly up to 28.7 µM
Method in brief: as §1

[8] = system: CRL-7250; assay: Cytotoxic Profiling of Annotated Libraries Using Quantitative High-Throughput Screening (AID 1296008); settings: Five cell lines viability, CellTiter-Glo ATP luminescence, 48-72 h; max response: active compounds read low
Method in brief: (§2)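 Cells exposed to compounds for 48 or 72 hr at 37 degrees Celsius. Viability read as ATP-coupled luminescence with CellTiter-Glo after 10 min at room temperature.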

[9] = system: HEK293; assay: as above; settings: Five cell lines viability, CellTiter-Glo ATP luminescence, 48-72 h; max response: active compounds read low
Method in brief: as §2

[10] = system: TAB109; assay: qHTS profiling for inhibitors of Plasmodium falciparum proliferation (AID 504749); settings: P. falciparum in erythrocytes, SYBR Green DNA, 72 h; series mostly up to 28.7 µM
Method in brief: as §1
Note: nearly all actives have a fitted effect of over 60% in size.
Potency is the fitted concentration of half-maximal effect.

Compound: CCn1cc(C(=O)O)c(=O)c2cc(F)c(N3CCNCC3)cc21
- Potency [1]: inactive
- Potency [2]: inactive
- Potency [3]: inactive
- Potency [4]: inactive
- Potency [5]: inactive
- Potency [6]: inactive
- Potency [7]: 2.56 µM (active)
- max response [8]: -1.25% and -6.48%
- max response [9]: -12.4% and -3.6%

Compound: CC[C@H](NC(C)C)[C@H](O)c1ccc(O)c2[nH]c(=O)ccc12
- Potency [1]: inactive
- Potency [2]: inactive
- Potency [3]: inactive
- Potency [4]: inactive
- Potency [10]: inactive
- Potency [5]: inactive
- Potency [6]: inactive
- Potency [7]: inactive
- max response [8]: 0.158% and -0.536%
- outcome [9]: inactive

Compound: O=S(=O)(c1cccc2cnccc12)N1CCCNCC1
- outcome [8]: inactive
- max response [9]: -25.6%
- outcome [9]: inactive

Compound: NC(=O)c1cccc(N)c1
- max response [8]: -10%
- max response [9]: -4.67%

Compound: O=P(O)(O)C(O)(Cc1cccnc1)P(=O)(O)O
- Potency [1]: inactive
- Potency [2]: inactive
- Potency [3]: inactive
- Potency [4]: inactive
- Potency [10]: inactive
- Potency [5]: inactive
- Potency [6]: inactive
- Potency [7]: inactive
- max response [8]: -3.74% and -13.5% and 3.83%
- max response [9]: -6.47% and -0.4%
- outcome [9]: inactive

Compound: CCOCC(O)COc1ccc(NC(=O)CC[S+](C)C)cc1 (stereo unspecified)
- Potency [1]: inactive
- Potency [2]: inactive
- Potency [3]: inactive
- Potency [4]: inactive
- Potency [10]: inactive
- Potency [5]: inactive
- Potency [6]: inactive
- Potency [7]: inactive
- max response [8]: -11.9% and -0.62%
- max response [9]: -1.76% and 3.69%

Compound: COc1cccc(N(C)C(=S)Oc2ccc3c(c2)CCCC3)n1
- Potency [1]: inactive
- Potency [2]: inactive
- Potency [3]: inactive
- Potency [4]: inactive
- Potency [10]: inactive
- outcome [8]: inactive
- max response [9]: -19.3%

Compound: COc1nc(N)nc2c1ncn2[C@@H]1O[C@H](CO)[C@@H](O)[C@@H]1O
- Potency [1]: inactive
- Potency [2]: inactive
- Potency [3]: inactive
- Potency [4]: inactive
- Potency [10]: inactive
- Potency [5]: inactive
- Potency [6]: inactive
- Potency [7]: inactive
- max response [8]: -2.22% and 4.78%
- outcome [9]: inactive

Compound: COC(=O)Nc1nc2ccc(Sc3ccccc3)cc2[nH]1
- Potency [1]: inactive
- Potency [2]: inactive
- Potency [3]: inactive
- Potency [4]: inactive
- Potency [10]: inactive
- Potency [5]: inactive
- Potency [6]: inactive
- Potency [7]: inactive
- Potency [8]: 2.37 µM (active)
- Potency [9]: 473 nM (active) and 1.32 µM (active)

Compound: Cc1oc(=O)oc1CN1CCN(c2cc3c(cc2F)c(=O)c(C(=O)O)c2n3C(C)S2)CC1 (stereo unspecified)
- Potency [3]: inactive
- Potency [4]: 8.91 µM (active)
- Potency [10]: 4.47 µM (active)
- Potency [5]: 7.94 µM (active)
- Potency [6]: 5.01 µM (active)
- Potency [7]: 4.78 µM (active)
- max response [8]: -3.57% and 1.83%
- max response [9]: 0.387% and 0.715%

Compound: CC[C@H](C)C(=O)O[C@H]1C[C@@H](C)C=C2C=C[C@H](C)[C@H](CC[C@@H]3C[C@@H](O)CC(=O)O3)[C@H]21
- Potency [1]: inactive
- Potency [2]: inactive
- Potency [3]: inactive
- Potency [4]: inactive
- Potency [10]: inactive
- Potency [5]: inactive
- Potency [6]: inactive
- Potency [8]: 2.66 µM (active) and 13.2 µM (active) and 3.17 µM (active)
- max response [9]: -37.5%

Compound: CC(C)OC(=O)C(C(=O)OC(C)C)=C1SC=CS1
- Potency [1]: inactive
- Potency [2]: inactive
- Potency [3]: inactive
- Potency [4]: inactive
- Potency [10]: inactive
- Potency [5]: inactive
- Potency [6]: inactive
- Potency [7]: inactive
- outcome [8]: inactive
- max response [9]: -6.55%

Compound: Cc1noc(NS(=O)(=O)c2ccc(N)cc2)c1C
- Potency [1]: inactive
- Potency [2]: inactive
- Potency [3]: inactive
- Potency [4]: inactive
- Potency [10]: inactive
- Potency [5]: inactive
- Potency [6]: inactive
- max response [8]: 4.08% and -1.95%
- outcome [9]: inactive

Compound: COC(=O)Nc1nc2ccc(C(=O)c3ccccc3)cc2[nH]1
- Potency [1]: inactive
- Potency [3]: inactive
- Potency [4]: inactive
- Potency [10]: inactive
- Potency [5]: inactive
- Potency [6]: inactive
- Potency [8]: 5.9 µM (active)
- max response [9]: -90.7%

Compound: COc1ccc(-c2ccc3cc(C(=O)O)ccc3c2)cc1C12CC3CC(CC(C3)C1)C2
- Potency [1]: inactive
- Potency [2]: inactive
- Potency [3]: inactive
- Potency [4]: inactive
- Potency [10]: inactive
- Potency [5]: inactive
- Potency [6]: inactive
- max response [8]: 1.82% and 2%

Compound: CNC(=O)c1cc(Oc2ccc(NC(=O)Nc3ccc(Cl)c(C(F)(F)F)c3)cc2)ccn1
- Potency [1]: 7.08 µM (active)
- Potency [2]: 3.38 µM (active)
- Potency [3]: 8.91 µM (active)
- Potency [4]: 5.01 µM (active)
- Potency [5]: 11.2 µM (active)
- Potency [6]: 5.62 µM (active)
- Potency [7]: 15.1 µM (active)
- Potency [9]: 7.43 µM (active) and 5.8 µM (active)

Compound: CC(C)NCC(O)c1ccc(NS(C)(=O)=O)cc1 (stereo unspecified)
- Potency [1]: inactive
- Potency [2]: inactive
- Potency [3]: inactive
- Potency [4]: inactive
- Potency [10]: inactive
- Potency [5]: inactive
- Potency [6]: inactive
- Potency [7]: inactive
- outcome [8]: inactive

Compound: CCOC(=O)c1ccc(C#Cc2ccc3c(c2)C(C)(C)CCS3)nc1
- Potency [1]: inactive
- Potency [3]: inactive
- Potency [4]: inactive
- max response [8]: -0.581% and -12.4%

Compound: OC(Cn1cncn1)(Cn1cncn1)c1ccc(F)cc1F
- Potency [1]: inactive
- Potency [2]: inactive
- Potency [3]: inactive
- Potency [4]: inactive
- Potency [10]: inactive
- Potency [5]: inactive
- Potency [6]: inactive
- Potency [7]: inactive
- max response [8]: 2.49% and -1.86%

Compound: COc1ncnc(NS(=O)(=O)c2ccc(N)cc2)c1OC
- Potency [1]: inactive
- Potency [2]: inactive
- Potency [3]: inactive
- Potency [4]: inactive
- Potency [10]: inactive
- Potency [5]: inactive
- Potency [6]: inactive
- Potency [7]: inactive

Compound: CCOc1cc(N)c(Cl)cc1C(=O)NCC1CN(Cc2ccc(F)cc2)CCO1 (stereo unspecified)
- Potency [4]: 8.91 µM (active)
- Potency [10]: 10 µM (active)
- Potency [5]: 14.1 µM (active)
- Potency [6]: 6.31 µM (active)
- Potency [7]: 7.57 µM (active)
- outcome [8]: inactive
- outcome [9]: inactive

Compound: CCCCCCNC(=O)n1cc(F)c(=O)[nH]c1=O
- Potency [6]: 10 µM (active)
- Potency [7]: 4.78 µM (active)
- Potency [9]: 7.5 µM (active) and 13.2 µM (active)

Compound: N=C(N)c1ccc(OCCCCCOc2ccc(C(=N)N)cc2)cc1
- Potency [1]: 0.355 µM (active)
- Potency [2]: 0.953 µM (active)
- Potency [3]: 0.708 µM (active)
- Potency [4]: 1.12 µM (active)
- Potency [10]: 1.58 µM (active)
- Potency [5]: 1.41 µM (active)
- Potency [6]: 0.501 µM (active)
- Potency [7]: 0.478 µM (active)

Compound: Nc1ccc(S(=O)(=O)Nc2ccccn2)cc1
- Potency [1]: inactive
- Potency [2]: inactive
- Potency [3]: inactive
- Potency [4]: inactive
- Potency [10]: inactive
- Potency [5]: inactive
- Potency [6]: inactive
- Potency [7]: inactive

Compound: CN1CCN(c2c(F)cc3c(=O)c(C(=O)O)cn(CCF)c3c2F)CC1
- Potency [1]: inactive
- Potency [2]: inactive
- Potency [3]: inactive
- Potency [4]: inactive
- Potency [10]: inactive
- Potency [5]: inactive
- Potency [6]: inactive
- Potency [7]: inactive

Compound: CC(C)(C#N)c1cc(Cn2cncn2)cc(C(C)(C)C#N)c1
- Potency [1]: inactive
- Potency [2]: inactive
- Potency [3]: inactive
- Potency [4]: inactive
- Potency [10]: inactive
- Potency [5]: inactive
- Potency [6]: inactive
- Potency [7]: inactive

Compound: COc1cc(NCc2ccc3nc(N)nc(N)c3c2C)cc(OC)c1OC
- Potency [1]: 0.316 µM (active)
- Potency [2]: 0.675 µM (active)
- Potency [3]: 0.501 µM (active)
- Potency [4]: 2.24 µM (active)
- Potency [10]: 1 µM (active)
- Potency [5]: 2.51 µM (active)
- Potency [6]: 1.12 µM (active)
- Potency [7]: 0.301 µM (active)
- Potency [9]: 4.18 µM (active) and 53.1 nM (active)

Compound: Cc1ncc([N+](=O)[O-])n1CCO
- Potency [1]: inactive
- Potency [2]: inactive
- Potency [3]: inactive
- Potency [4]: inactive
- Potency [10]: inactive
- Potency [5]: inactive
- Potency [6]: inactive
- Potency [7]: inactive

Compound: CN1CCCC(n2nc(Cc3ccc(Cl)cc3)c3ccccc3c2=O)CC1 (stereo unspecified)
- Potency [3]: inactive
- Potency [7]: 6.01 µM (active)

Compound: CCc1c2c(nc3ccc(OC(=O)N4CCC(N5CCCCC5)CC4)cc13)-c1cc3c(c(=O)n1C2)COC(=O)[C@]3(O)CC
- Potency [1]: inactive
- Potency [2]: inactive
- Potency [3]: inactive
- Potency [4]: inactive
- Potency [10]: inactive
- Potency [5]: inactive
- Potency [6]: inactive
- Potency [9]: 7.5 µM (active) and 1.05 µM (active)
